Compounds with a hit are over-represented: about 1.4% of the library has one in this group of screens.
LYP act: LYP phosphatase activators, primary screen, biochemical, DiFMUP fluorescence, 2 µM | Tyrosine-protein phosphatase non-receptor type 22 (Homo sapiens), Q9Y2R2 | activation, % at 2 µM | recombinant LYP; 0 = plate median, 100 = signal doubled | 96,000 compounds, 0.11% hits;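 active = activation at 2 µM above a set limit, the mean plus 5 SD, cut at about 37% in these data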
GALR2 blocker: GALR2 antagonists in receptor-expressing cells, primary screen. Galanin receptor type 2 (Homo sapiens), O43603. antagonist mode. inhibition, % at 4 µM. 140,000 compounds, 0.39% hits. AID 828, 2007; in the data active = inhibition above about 27%;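 note: cells stimulated with galanin 1-16 at roughly its EC80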
S1P2 blocker: human S1P2 receptor antagonists, primary screen, cell-based; 97,000 compounds, 0.21% hits; cell-based S1P2 antagonist assay, inhibition at 5 uM; inhibition, % at 5 µM; in the data active = inhibition above about 45%;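 note: CRE beta-lactamase reporter cells expressing human S1P2 stimulated with S1P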
Target sequence (O95136 whole entry, looked up): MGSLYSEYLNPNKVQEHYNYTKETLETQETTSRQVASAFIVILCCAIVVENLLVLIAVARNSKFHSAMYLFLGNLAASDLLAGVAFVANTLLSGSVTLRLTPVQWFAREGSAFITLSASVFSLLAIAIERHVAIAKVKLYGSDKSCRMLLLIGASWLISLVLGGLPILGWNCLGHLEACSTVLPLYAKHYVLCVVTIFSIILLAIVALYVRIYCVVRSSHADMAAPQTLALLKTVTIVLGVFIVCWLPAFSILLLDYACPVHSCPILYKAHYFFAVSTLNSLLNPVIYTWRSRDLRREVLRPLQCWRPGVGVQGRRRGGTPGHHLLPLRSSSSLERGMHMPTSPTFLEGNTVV
LYP inh 2: PTPN22 phosphatase inhibitors, primary screen, biochemical, DiFMUP fluorescence, 2 µM. recombinant LYP catalytic domain. 96,000 compounds, 0.21% hits. inhibition, % at 2 µM. AID 640, 2007;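 active = inhibition at 2 µM at or above a set limit, the screen mean plus 3 SD, cut at about 24% in these data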
S1P2 agonist: S1P2 receptor agonists, primary screen, cell-based; Sphingosine 1-phosphate receptor 2 (Homo sapiens), O95136; S1P2-expressing cell line, agonist reporter read-out; activation, % at 4.5 µM; 97,000 compounds, 0.46% hits; AID 729, 2007; in the data active = activation above about 16%
GALR2 agonist: GALR2 receptor agonists, primary screen, cell-based. 140,000 compounds, 0.48% hits. GALR2-expressing cells, agonist activation read-out. activation, % (no concentration beside the values). AID 803, 2007. Galanin receptor type 2 (Homo sapiens), O43603; in the data active = activation above about 5%, passing the limit was not always enough
Numbers stand for hits; n = inactive; x = no result given.

SMILES	LYP act	GALR2 blocker	S1P2 blocker	LYP inh 2	S1P2 agonist	GALR2 agonist
Fc1ccccc1N1CC(c2ccccc2)C(c2cccs2)=N1 (configuration not stated)	n	n	n	n	23	46
COCCCn1c(=N)c(C(=O)NCC2CCCO2)cc2c(=O)n3ccccc3nc21 (configuration not stated)	n	n	n	n	24.0	18.7
Cc1cc(/C=C2/SC(=S)N(c3cccc(Cl)c3)C2=O)c(C)n1-c1cccnc1	n	n	73.5	n	n	n
Cc1ccc2oc3nc(C)c(C(=O)Nc4cccc(C(F)(F)F)c4)cc3c(=O)c2c1	n	n	n	31	n	n
O=C(CN(c1ccccc1)S(=O)(=O)c1ccccc1[N+](=O)[O-])NN=C1CCCCCCC1	n	n	n	n	n	n
CN(CC(O)COCc1ccc2c(c1)OCO2)C1CCCCC1 (configuration not stated)	x	n	x	x	x	n
COc1nc(C)nc(NC(=O)NS(=O)(=O)c2ccc(C)cc2)n1	n	n	n	n	26	n
COC(=O)Cc1c(C)c2ccc(OC(=O)c3ccco3)cc2oc1=O	n	n	n	n	n	n
Cn1c(=O)oc2cc(S(=O)(=O)NCC3CCCO3)ccc21 (configuration not stated)	n	n	n	n	19.5	n
CC(C(=O)Nc1ccccc1Oc1ccccc1)c1ccccc1 (configuration not stated)	x	n	x	x	x	n
Nc1ccc(-c2nc3ccc(-c4nc5ccccc5o4)cc3[nH]2)cc1	n	n	n	n	n	6.4
CCOCCCn1c(=NC(C)=O)c(C(=O)OCC)cc2c(=O)n3ccccc3nc21	n	n	n	n	18.8	7.8
COc1ccc(OC)c(NC(=O)CN(c2ccc(C(C)C)cc2)S(=O)(=O)c2c(C)noc2C)c1	n	n	n	n	n	n
Cc1c(Cl)c([N+](=O)[O-])nn1CC(=O)N1CCCC1	x	n	x	x	x	n
COc1cccc(CNC(=O)CN(c2cc(C)cc(C)c2)S(=O)(=O)c2c(C)noc2C)c1	n	n	n	n	109.2	n
COc1ccc(/C=C/C(=O)OCC(=O)Nc2cc(C(F)(F)F)ccc2Cl)cc1	x	n	x	x	x	n
CC(C)Cn1c(=O)c2ccccc2n2c(SCC(=O)N3c4ccccc4CC3C)nnc12 (configuration not stated)	x	n	x	x	x	n
COc1cc(C(=O)Nc2sc3c(c2C(=O)NCc2ccco2)CCCC3)cc(OC)c1OC	n	n	n	n	23.5	n
CCc1ccc(NC(=O)N(Cc2ccco2)C(C)c2cccs2)cc1 (configuration not stated)	n	n	n	n	40.9	n
CCCOc1ccccc1C1NC(=O)NC(C)=C1C(=O)OCCOCC (configuration not stated)	n	n	n	n	n	n
COc1ccc(-n2nnnc2S(=O)(=O)CC(=O)N2CCCCC2)cc1	n	48	53	n	n	n
CCOC(=S)N/C(=N\S(=O)(=O)c1ccc(C)cc1)c1ccccc1	n	n	n	n	n	n
Nc1nc2nc(-c3ccc(OCc4ccccc4)cc3)cc(C(F)(F)F)n2n1	n	n	n	n	33.1	n
CCOC(=O)c1cc2c(=O)n3ccccc3nc2n(CCOC)c1=NC(=O)C(C)(C)C	n	n	n	n	25.5	8.7
Nc1cc(C(=O)O)c(Oc2ccc(Cl)cc2Cl)cc1C(=O)O	x	n	x	x	x	n
SMILES	LYP act	GALR2 blocker	S1P2 blocker	LYP inh 2	S1P2 agonist	GALR2 agonist
COc1ccc(-n2nnnc2S(=O)(=O)Cc2ccc(C(=O)O)cc2)cc1	n	n	n	n	n	n
CC(C)Cn1c(N)c(C(=O)COC(=O)c2ccncc2)c(=O)n(C)c1=O	n	n	n	n	n	n
COc1ccc(NC(=O)Cn2nnc(C(=O)NCc3ccccc3OC)c2N)cc1Cl	n	n	47	n	n	n
CCOC(=O)c1ccccc1NC(=O)CSc1nc2ccccc2n1CC(=O)N1CCCC1	n	n	n	n	31.7	n
COc1ccc(NC(=O)CN(C)C2CCCCC2)c([N+](=O)[O-])c1	x	n	x	x	x	n
O=C(CSc1nc2c([nH]c3ccccc32)c(=O)n1-c1ccccc1)N1CCOCC1	x	n	x	x	x	n
CCNC(=O)CN(C1CCCCC1)S(C)(=O)=O	x	n	x	x	x	n

Assay outcomes (PubChem BioAssay)
